# Source: PubChem BioAssay AID1053143 (Broad Institute, 2014)
# The campaign covered roughly 3,400 compounds. About 120 (3.5%) were called active. How the calls were made is not given here. The list is a sample of the results. Results with a measured potency or affinity are listed apart.
# Test: HepG2 cell cytotoxicity, dose response, cytotoxicity control, ATP luminescence, cherry-pick, activator set 2 (AID 1053143)
# Settings: HepG2 viability, CellTiter-Glo ATP luminescence, 72 h; series mostly up to 26 µM
row,SMILES,"activity change, negative = cytotoxicity"
1,Oc1ccc(-c2csc(Nc3ncccn3)n2)c(O)c1,inactive
2,Oc1ccc(-c2csc(Nc3ccc4c(c3)OCO4)n2)c(O)c1,inactive
3,O=C(/C=C\Nc1ccc2c(c1)OCO2)c1ccc2c(c1)OCO2,inactive
4,Fc1ccccc1-c1nc(-c2ccncc2)no1,inactive
5,Fc1ccccc1-c1nc(-c2ccccc2)no1,inactive
6,S=C(c1ccc(-c2cccc(Cl)c2)o1)N1CCCCC1,inactive
7,COc1ccc(/C=C/C(=O)c2ccc[nH]2)cc1OC,inactive
8,Cc1ccc(Cc2c(-c3cccc(Cl)c3)nc3ccc(Br)cn23)cc1,inactive
9,CC(=O)N1N=C(c2ccccc2)CC1c1cn(C)c2ccccc12 (centres undefined),inactive
10,COc1ccc(C2=NN(C(=O)c3ccccc3C(=O)O)C(c3ccccc3O)C2)cc1 (centres undefined),inactive
11,O=c1oc2ccccc2cc1-c1nnc(NCc2ccco2)s1,inactive
12,Cc1cc(OCc2cc(C(=O)N(C)C3CCOC3)no2)cc(C)c1Cl (centres undefined),inactive
13,Nc1c(C(=O)Nc2ccc3c(c2)OCCO3)nnn1Cc1cccc(Cl)c1,inactive
14,C(/CCc1ccccc1)=N\Nc1nc2ccccc2[nH]1,inactive
15,O=[N+]([O-])c1ccc2nc(-c3ccccc3[N+](=O)[O-])[nH]c2c1,inactive
16,Cc1ccccc1-c1cc(-c2ccccc2O)n[nH]1,inactive
17,Oc1ccc(Br)cc1-c1cc(-c2ccccc2F)[nH]n1,inactive
18,Oc1ccccc1-c1cc(-c2ccc(F)cc2)n[nH]1,inactive
19,CC(C)(C)NC(=O)c1cccc(NC(=O)c2cccc(O)c2)c1,inactive
20,CCC(=O)Nc1cc(NC(=O)CSc2ncc(-c3ccc(F)cc3)n2Cc2ccco2)ccc1C,inactive
21,O=C(CSc1nncs1)NC(=O)Nc1ccc2c(c1)OCCO2,inactive
22,CC(C)NC(=O)c1cc(-c2cccs2)on1,inactive
23,Cc1ccc(NC(=O)c2cc(-c3cccs3)on2)cc1C,inactive
24,CCOC(=O)c1ccc(NC(=O)C2CC3CCC2C3)cc1 (centres undefined),inactive
25,CCOc1ccc(C(=O)NC2CCCCCCC2)cc1,inactive
26,CCOc1ccc(C(=O)Nc2ccc3[nH]ncc3c2)cc1,inactive
27,O=C(Nc1ccc2ccccc2n1)c1ccccc1Cl,inactive

row,SMILES,"activity change, negative = cytotoxicity"
1,Cn1c(CCNC(=O)c2ccco2)nc2cc(NC(=O)c3ccco3)ccc21,inactive
2,O=C(Nc1nc2ccc(F)cc2s1)c1cccs1,inactive
3,O=C(Nc1nc2cc3c(cc2s1)OCO3)C1CCCCC1,inactive
4,O=C(Nc1nc2cc3c(cc2s1)OCCO3)C1CCCCC1,inactive
5,CC(C)(C)C(=O)Nc1nc2cc3c(cc2s1)OCO3,inactive
6,CN(C)S(=O)(=O)c1ccc2nc(NC(=O)c3cccnc3)sc2c1,inactive
7,CC(=O)Nc1nc2cc3c(cc2s1)OCCO3,inactive
8,Cc1ccc(C(=O)Nc2nc3ccc(Cl)cc3s2)o1,inactive
9,COc1ccc2nc(NC(=O)c3ccccc3O)sc2c1,inactive
10,Nc1[nH]n(-c2ccccc2)c(=O)c1N=Nc1ccccc1,inactive
11,CC(=O)Nc1cccc(-c2csc(Nc3ncccn3)n2)c1,inactive
12,COc1ccc(N(C(=O)c2ccc(S(=O)(=O)N3CCCC3)cc2)C2C=CS(=O)(=O)C2)cc1 (centres undefined),inactive
13,N/C(=N\OC(=O)c1ccc2c(c1)OCO2)c1ccncc1,inactive
14,N#Cc1cccc(NC(=O)COC(=O)Cn2nc(-c3ccccc3)oc2=O)c1,inactive
15,CC1CC(O)C(C)CN1 (centres undefined),inactive
16,O=C(NC1CCCCC1)c1ccc2ccccc2c1,inactive
17,CCc1ccccc1Nc1nc(N)nc(CSCC(=O)Nc2ccc(C)c(C)c2)n1,inactive
18,O=c1[nH]c(-c2ccccc2)nnc1-c1ccccc1,inactive
19,O=C(OCC(=O)c1ccc(Br)s1)c1ccc(O)cc1,inactive
20,O=C(Nc1ccc(-c2nc3ccccc3o2)cc1)c1cccnc1,inactive
21,c1cncc(CNc2cccc(-c3nc4ccccc4[nH]3)c2)c1,inactive
22,Cc1ccc(-c2cc3nc(NCCc4ccncc4)n(C)c(=O)c3s2)cc1,inactive
23,Cc1ccc(C(=O)Nc2ccc(N3CCCCC3)cc2)cc1,inactive
24,O=C(Cc1ccccc1)Nc1ccc(N2CCCCC2)cc1,inactive
25,COc1ccc(-c2cn3cccc(C)c3n2)cc1F,inactive
26,COc1ccc(C2=Nc3ccccc3N(C(=O)c3ccc4ncccc4c3)C2C(=O)NC(C)(C)C)cc1 (centres undefined),inactive
27,CN(C)c1ccc(N=Nc2ccc(S(N)(=O)=O)cc2)cc1,inactive

row,SMILES,"activity change, negative = cytotoxicity"
1,COc1cc(/C=C/c2ccc3cccc(O)c3n2)cc(Cl)c1OC,inactive
2,Cc1cccc(/C=C/c2ccccc2)n1,inactive
3,Cc1ccc2nc(/C=C/c3cccc(F)c3)ccc2c1,inactive
4,CCNS(=O)(=O)c1ccc2nc(NC(=O)/C=C/c3cc(OC)c(OC)c(OC)c3)sc2c1,inactive
5,Cc1cccc(NC(=O)Nc2ccc3c(c2)OCO3)n1,inactive
6,O=C(NC1CCCC1)c1noc2c1CCCCC2,inactive
7,O=C(NC1CCCCCCC1)NC1CCCCC1,inactive
8,O=C(Nn1c(SCc2cccc([N+](=O)[O-])c2)nc2ccccc2c1=O)c1ccccc1,inactive
9,O=C(Nc1ccc(N2CCCC2)cc1)c1cccc(Cl)c1,inactive
10,Cc1ccc(Nc2cc(C)nc(-c3ccccc3O)n2)cc1,inactive
11,Oc1ccccc1/C=N/Nc1cccc2cccnc12,inactive
12,O=C(O)c1ccc(N/N=C/c2cccc3cccnc23)cc1,inactive
13,COc1ccc(-c2cc3cc(OC)c(OC)cc3cn2)cc1,inactive
14,COc1cccc(NC(=O)NCc2ccccn2)c1,inactive
15,Cc1cccc(-n2ncc3c(N4CCC(C)CC4)ncnc32)c1,inactive
16,Cc1nn(Cc2ccccc2Cl)c(Cl)c1C(=O)NCCc1ccccc1,inactive
17,CN(C)C(=O)c1ccc(-c2cc(C(F)(F)F)nn2C)s1,inactive
18,O=C(COc1ccc(Cl)cc1)Nc1ncc([N+](=O)[O-])s1,inactive
19,Cc1ccnc(NC(=O)c2ccc([N+](=O)[O-])s2)c1,inactive
20,Brc1ccccc1-c1nc2c3ccccc3ncn2n1,inactive
21,Cc1nc2nc(-c3cccs3)cn2nc1C,inactive
22,O=c1[nH]c2ccccc2nc1-c1cccs1,inactive
23,COc1ccc(-c2ccc(SCC(=O)Nc3cc(C)on3)nn2)cc1OC,inactive
24,Cc1ccc(C(=O)OCC(=O)c2ccccc2)cc1,inactive
25,Cc1nc(SCC(=O)c2cccs2)c2oc3ccccc3c2n1,inactive
